Screens deposited in PubChem by several laboratories.
Rows were chosen to be rich in hits. Some 3.8% of all compounds tested hit in one or more screens of this group.
ADAM10 inh – inhibitors of human ADAM10; inhibition, % at 7 µM; 370,000 tested, 0.62% active; AID 720582; recombinant ADAM10, EDANS/DABCYL FRET peptide cleavage, 3 h; O14672;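 active = inhibition above a per-campaign cutoff equal to the mean of compounds falling between control-based bounds plus 3 SD, cut at about 20% in these data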;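 note: 0% = DMSO wells while the 100% control is not disclosed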
FGF22 binding – shifts melting point of recombinant human FGF22 | recombinant FGF22 thermal shift, SYPRO orange fluorescence; percent of sucrose octasulfate shift, DMSO zero | activity (Tm shift, normalised), % at 9.99 µM | 340,000 tested, 1.5% active | AID 651658;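 active = mean Tm shift, scaled 0 neutral to 100 positive control, at about 1.3% or above, every replicate too, limit read from the data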
Target sequence (Q9HCT0 whole entry, looked up): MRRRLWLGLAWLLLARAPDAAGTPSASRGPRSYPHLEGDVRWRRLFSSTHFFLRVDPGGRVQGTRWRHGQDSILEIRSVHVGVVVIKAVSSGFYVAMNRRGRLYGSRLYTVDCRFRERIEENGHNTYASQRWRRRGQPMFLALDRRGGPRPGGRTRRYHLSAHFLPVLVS
rRNA inh HTS – selective bacterial rRNA inhibition in E. coli; 350,000 tested, 1.6% active; GFP signal change (wild-type ribosome), % (no concentration beside the values); E. coli WT GFP vs humanized-ribosome RFP mutants, fluorescence, 24 h; stronger effect = lower value; DMSO median 0, no signal -100;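 active = significant combined selectivity score with lowered wild-type GFP, culture density cut under 30%, mutant RFP and density less affected; inactive = any of these conditions unmet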
proKLK7 act – activators of human kallikrein-7 zymogen; 370,000 tested, 0.9% active; purified proKLK7, EDANS-DABCYL substrate fluorescence; 100% is mature enzyme control, 0% vehicle; activation, % at 7 µM; P49862;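 active = activation above the mean of all tested compounds plus 3 SD, computed per campaign excluding outliers beyond control limits, cut at about 13% in these data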
Target sequence (P49862 whole entry, looked up): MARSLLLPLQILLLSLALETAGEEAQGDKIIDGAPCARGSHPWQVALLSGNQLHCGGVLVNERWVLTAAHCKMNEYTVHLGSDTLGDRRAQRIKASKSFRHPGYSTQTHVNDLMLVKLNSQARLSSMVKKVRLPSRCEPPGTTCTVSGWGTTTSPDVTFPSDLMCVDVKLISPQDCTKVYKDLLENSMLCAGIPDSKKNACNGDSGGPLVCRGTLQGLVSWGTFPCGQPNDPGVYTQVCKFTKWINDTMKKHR
ADAM17 inh – inhibits human ADAM17; P78536; recombinant ADAM17, EDANS/DABCYL FRET peptide cleavage; inhibition, % at 6.95 µM; 370,000 tested, 0.83% active;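 active = inhibition above the mean of compounds lying between control limits plus 3 SD, set per campaign, cut at about 8.5% in these data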;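 note: 0% = DMSO-only wells as the low control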
* marks the source's active call; other numbers are inactive results; i = inactive; . = not tested or not shown.

SMILES	ADAM10 inh	FGF22 binding	rRNA inh HTS	proKLK7 act	ADAM17 inh
NC(=O)c1cc(-c2ccccc2)sc1NC(=O)CN1CCCCC1	-9	43*	.	0	-1
CC(=O)N1CC=C2C(C#N)=C(N)C(C#N)(C#N)C(C)C2C1 (stereo unspecified)	-152	.	.	11	-46
CCS(=O)(=O)N1CC(=O)N2[C@H](C1)[C@@H](c1ccc(C#CCC3CCCC3)cc1)[C@@H]2CO	.	.	-17	.	.
COc1ccc(S(=O)(=O)N2CCN(Cc3c[nH]c4ccccc34)CC2)cc1	4	.	.	0	3
O=S(=O)(c1ccc(F)cc1)N1CCCC1	-9	0	13	0	1
O=C(NCCC1=CCCCC1)Nc1ccc2nsnc2c1	-303	43*	-1	10	-106
C1CCN(C2CCN(c3nc4nonc4nc3N3CCSCC3)CC2)C1	4	43*	.	0	1
CC=Cc1ccc2n(c1=O)C[C@@H]1[C@@H](CO)[C@H](C(=O)NCC(F)(F)F)[C@H]2N1C(=O)C1CCCCC1 (mixture of isomers)	.	0	6	.	.
NS(=O)(=O)c1ccc(NC(=O)COC(=O)/C(=C/c2cccs2)c2cccs2)cc1	6	0	-18*	-1	3
Cc1ccc(Cn2c(SC3CCOC3=O)nc3ccccc3c2=O)cc1 (stereo unspecified)	0	.	.	1	2
O=C(COC(=O)CCC(=O)c1ccc(Cl)cc1)NCc1ccc(F)cc1	0	43*	-2	1	-1
Cc1cc(Cl)ccc1NC(=S)NC(C)(C)C	-3	0	-35*	0	-2
COC(=O)c1ccc(/C=C2/SC(=S)N(CCC(=O)NCCCN3CCOCC3)C2=O)cc1	-6	0	-3	0	-1
CCCC(=O)Nc1ccc2c(c1)C(=O)N(C)C[C@H](OC)[C@H](C)CN(Cc1ccncc1)[C@H](C)CO2	.	.	1	.	.
O=C(Cc1ccccc1)N1C[C@H]2[C@@H](c3ccccc31)[C@H](CO)N2C(=O)Nc1ccc(F)cc1	.	-1	-2	.	.
Cc1noc(C)c1S(=O)(=O)N(C)C[C@H]1Oc2ccc(NC(=O)Nc3ccccc3)cc2C(=O)N([C@H](C)CO)C[C@@H]1C	.	.	-6	.	.
CCNC(=O)C[C@@H]1CC[C@H]2[C@H](COc3ccc(NC(=O)Nc4ccccc4OC)cc3C(=O)N2C)O1	.	0	-5	.	.
Cc1ccc(NC(=O)/C=C/c2cccc(C(F)(F)F)c2)cc1	9	18*	-1	-1	4
Cc1ncsc1CCOC(=O)c1ccc(N2CCOCC2)c([N+](=O)[O-])c1	-5	44*	0	0	-2
CCCN1C[C@H](C)[C@H](OC)CN(C)C(=O)c2cc(NC(=O)CC)ccc2OC[C@H]1C	.	.	4	.	.
CCCNC(=O)C/C(C)=N/NC(=O)COc1ccc(C)cc1Br	-4	0	5	0	1
C[C@@H]1CN([C@@H](C)CO)C(=O)Cc2cc(NC(=O)Nc3cccc4ccccc34)ccc2O[C@H]1CN(C)Cc1ccncc1	.	2.4*	-6	.	.
O=C(NNC(=O)c1ccc(F)cc1F)c1ccc2c(c1)OCO2	-11	44*	5	0	0
NC(=O)c1nnsc1Sc1c(C(N)=O)nnn1-c1cccc(N)c1	-8	0	-27*	0	-2
COc1cc([N+](=O)[O-])ccc1NC(=S)NNC(=O)c1ccc2c(c1)OCO2	5	1	-17*	0	-1
SMILES	ADAM10 inh	FGF22 binding	rRNA inh HTS	proKLK7 act	ADAM17 inh
CCOc1cc(CNc2nn[nH]n2)ccc1OCC(=O)NC(C)(C)C	-11	44*	5	0	0
CCOC(=O)c1c(C)[nH]c(N=Nc2ccccc2)c1C	18	.	.	0	7
CCCCc1ccc(NC(=S)N2CCN(c3ncccn3)CC2)cc1	-2	43*	-8	0	-7
COc1cc(/C=N/n2cnnc2)ccc1OS(=O)(=O)c1ccccc1[N+](=O)[O-]	-3	0	-19*	1	-4
Cc1ccc(S(=O)(=O)N2[C@@H](c3ccc(F)cc3)C(C(=O)O)=CC[C@H]2c2ccc(Cl)cc2)cc1	-3	1.6*	-48	0	-3
O=S(=O)(c1ccc(Cl)cc1Cl)n1ccc2cccnc21	-5	43*	12	-1	-2
NC(=O)c1sc(=S)n(-c2ccc(Br)cc2)c1N	-14	-1	-31*	0	-1
O/N=C1\CCCc2ccc3ccccc3c21	-5	0	-38*	0	0
CCOc1cc(C(=O)Nc2ccc(S(=O)(=O)Nc3nnc(CC)s3)cc2)cc(OCC)c1OCC	7	0	-15	0	1
COc1ccc(/C=C2\OC(=O)c3c(OC)cccc32)cc1OC	i	.	.	-119	-321
COCC(=O)N1CC(=O)N2[C@H](CO)[C@@H](c3ccc(C#Cc4cccc(OC)c4)cc3)[C@@H]2C1	.	.	-1	.	.
O=S(=O)(Nc1cc(S(=O)(=O)N2CCOCC2)ccc1N1CCOCC1)c1ccc2c(c1)OCCO2	6	44*	-1	-1	2
O=C(C[C@@H]1C=C[C@H](NS(=O)(=O)c2ccccc2)[C@@H](CO)O1)NCc1ccccc1F	.	0	0	.	.
CCCNS(=O)(=O)c1ccc(CCC(=O)NCCc2ccc(OC)c(OC)c2)cc1	1	44*	-7	0	-1
O=C(O)COc1ccccc1/C=N/NC(=O)c1cc(-c2ccc(F)cc2)nc2ccccc12	-2	1.5*	-6	0	-5
C/C(=N\OC(=O)c1c(-c2ccccc2Cl)noc1C)c1ccncc1	0	0	-23*	0	-1
N=C1/C(=C\c2ccc(OC(=O)c3ccco3)cc2)C(=O)N=C2SC=NN12	-66	44*	.	1	-19
O=C(Nc1ccc(Cl)c(Cl)c1)N[C@@H]1CC[C@H](CCNC(=O)c2ccc(F)cc2)O[C@@H]1CO	.	0	-58	.	.
CCn1c(CCCCc2n[nH]c(=S)n2CC)n[nH]c1=S	4	0	15	0	-1
C#CC[N+](C)(C)CC#Cc1ccccc1	8	43	21	0	1
C[C@@H]1CN([C@@H](C)CO)C(=O)c2cc(NS(=O)(=O)c3cn(C)cn3)ccc2O[C@@H](C)CCCCO[C@H]1CN(C)S(=O)(=O)c1ccc(F)cc1	.	0	-1	.	.
COCc1cc(C)nc(OCC(=O)N/N=C/c2cccc(OC)c2)c1C#N	-96	.	.	0	-30
